The nature of experiment [1]: qHTS assay to identify small molecule agonists of the sonic hedgehog signaling (Shh) pathway (AID 1259368).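 Note: NIH/3T3-derived 3T3Gli1-Luc cells carrying a stable Gli1-driven firefly luciferase reporter; series mostly up to about 92 µM; nearly all actives have a fitted effect of over 15% in size.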 A digest of the protocol:
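Luminescence was read after 30 min at room temperature with luciferase reagent. Before that, 3T3Gli1-Luc cells (NIH/3T3 clone, stable Gli1-Luc reporter; 2,000/well) were exposed to compounds for 24 hr at 37C, 5% CO2, compounds being added 4 hr post-plating.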
Background: Quantitative high-throughput screening tests each substance at several concentrations.

Experiment [2] can be described thus: qHTS assay to identify small molecule antagonists of the sonic hedgehog signaling (Shh) pathway (AID 1259369). Note: nearly all actives have a fitted effect of over 45% in size. In outline:
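Antagonist mode: compound added to 3T3 Gli1-Luc cells followed by conditioned-medium stimulation, 24 h at 37 C, 5% CO2. Inhibition taken as loss of Gli1-driven luciferase luminescence.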

Experiment [3] has as its target Estrogen receptor beta (Homo sapiens) (UniProt Q92731). The experiment in a line: qHTS assay to identify small molecule agonists of the estrogen receptor beta (ER-beta) signaling pathway (AID 1259377; active = well fitted activation curve with a large enough effect in the signal ratio in the repeat runs, not every such curve was filed as active; the % refers to the signal ratio; note: potency is the fitted concentration of half-maximal effect). A digest of the protocol:
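Reporter cells (HEK293T, ER-beta-UAS-bla) receive compounds or DMSO after a 6 hr pre-incubation. They then incubate 16 hr at 37C/5% CO2, and fluorescence from LiveBLAzer B/G substrate is measured after 2 hours at room temperature.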

Experiment [4] shares this target. As to the kind of experiment: qHTS assay to identify small molecule antagonists of the estrogen receptor beta (ER-beta) signaling pathway (AID 1259378; active = well fitted inhibition curve with a large enough effect in the signal ratio in the repeat runs, not every such curve was filed as active; the % refers to the signal ratio). A digest of the protocol:
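Antagonist mode: compounds added to beta-lactamase reporter HEK293T ER-beta-UAS cells stimulated with E2 (1nM final), 16 hr at 37C. LiveBLAzer B/G FRET substrate, 2 hours room temperature, fluorescence read-out.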

Experiment [5] is described as follows: qHTS assay to identify small molecule agonists of the estrogen receptor beta (ER-beta) signaling pathway - cell viability counter screen (AID 1259380; active = well fitted curve in the direction sought with a large enough effect in the repeat runs; an effect the other way counts as inactive or inconclusive; note: nearly all actives have a fitted effect of over 30% in size). A digest of the protocol:
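Cell viability counter screen: CellTiter-Glo luminescence (30 min, room temperature) measured in the same wells as the beta-lactamase readout, after 16 hr compound exposure at 37C of ER-beta-bla HEK293T cells in 2% charcoal-stripped FBS medium.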

The target of experiment [6] is Androgen receptor (Homo sapiens) (UniProt P10275). The experiment in a line: qHTS assay to identify small molecule agonists of the androgen receptor (AR) signaling pathway in the presence of an antagonist (AID 1259381). Note: nearly all actives have a fitted effect of over 15% in size. In outline: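 Agonist-mode confirmation run against 3.0 uM final nilutamide: compounds titrated at 15 concentrations onto MDA-kb2 MMTV-luciferase reporter cells. Luminescence measured with ONE-Glo following 16 hr incubation, 37C, 0% CO2.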

The nature of experiment [7]: qHTS assay to identify small molecule antagonists of the estrogen receptor beta (ER-beta) signaling pathway - cell viability counter screen (AID 1259382; active = well fitted curve in the direction sought with a large enough effect in the repeat runs; an effect the other way counts as inactive or inconclusive;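 note: HEK293T cells carrying ER-beta-UAS-bla reporter stimulated with estradiol; series mostly up to about 92 µM; nearly all actives have a fitted effect of over 55% in size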). A digest of the protocol: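 Cytotoxicity was measured in the same wells by CellTiter-Glo luminescence after 30 min at room temperature. Cells were ER-beta-bla HEK293T in charcoal-stripped serum, given compound together with 1 nM E2 and incubated 16 h at 37C.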

In experiment [8] the target is Estrogen receptor (Homo sapiens) (UniProt P03372). The experiment in a line: qHTS assay to identify small molecule agonists of the estrogen receptor alpha (ER-alpha) signaling pathway in the presence of an antagonist (AID 1259383). Note: top concentration of the series differs between compounds; nearly all actives have a fitted effect of over 15% in size. In outline: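 Agonist-mode confirmation run in the presence of 10.0nM (final) ICI-182,780 antagonist. The reporter was ERE-driven luciferase in VM7Luc4E2 cells, grown in charcoal-stripped serum. Cells were exposed to 15-concentration compound series for 22hr, then ONE-Glo luminescence was read.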

Experiment [9] is described as follows: qHTS assay to identify small molecule agonists or antagonists of the thyroid stimulating hormone receptor (TSHR) signaling pathway - wild type cell line counter screen (AID 1259384). In outline: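 Counter screen in untransfected Hek293: compounds (15-point titration, triplicate) plus phosphodiesterase inhibitor Ro20-1724 added after 18 h plating; 30 min RT. Intracellular cAMP via competitive d2/cryptate immunoassay, 1 h incubation.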

Experiment [10] addresses Thyrotropin receptor (Homo sapiens) (UniProt P16473). The experiment in a line: qHTS assay to identify small molecule antagonists of the thyroid stimulating hormone receptor (TSHR) signaling pathway (AID 1259385). Note: nearly all actives have a fitted effect of over 20% in size. In outline: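 Antagonist mode: compound-treated TSHR-expressing HEK293 cells were stimulated with 1.5 ng/mL TSH (final) in presence of Ro20-1724 for 30 min at RT. HTRF cAMP detection after 1 h; each compound tested at 15 concentrations, triplicate.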

Experiment [11] in a line: qHTS assay to identify small molecule agonists of the estrogen receptor alpha (ER-alpha) signaling pathway in the presence of an antagonist - cell viability counter screen (AID 1259386; active = well fitted curve in the direction sought with a large enough effect in the repeat runs; an effect the other way counts as inactive or inconclusive; note: nearly all actives have a fitted effect of over 30% in size; note: potency is the fitted concentration of half-maximal effect; for activity change, negative = cytotoxicity: series mostly up to about 92 µM). In outline: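 Compounds tested at 15 concentrations for 22 h at 37C alongside 10.0nM (final) ICI-182,780 antagonist, in VM7Luc4E2 cells grown in phenol red-free, charcoal-stripped medium. Viability read by CellTiter-Fluor fluorescence after 1 h reagent incubation.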

The target in experiment [12] is Progesterone receptor (Homo sapiens) (UniProt P06401). The experiment in a line: qHTS assay to identify small molecule agonists of the progesterone receptor (PR) signaling pathway (AID 1346784). Note: nearly all actives have a fitted effect of over 30% in size. Note: potency is the fitted concentration of half-maximal effect. A digest of the protocol:
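Reporter assay, GripTite PR-UAS-bla HEK 293T cells: 16 hr exposure to DMSO-dissolved compounds at 37C, 5% CO2, in steroid-depleted (2% charcoal-stripped FBS) medium; beta-lactamase measured by FRET fluorescence.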

For experiment [13] the target is unchanged. As to the kind of experiment: qHTS assay to identify small molecule antagonists of the progesterone receptor (PR) signaling pathway (AID 1346795; active = well fitted inhibition curve with a large enough effect in the signal ratio in the repeat runs, not every such curve was filed as active; the % refers to the signal ratio). In outline:
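Stimulus R5020 at 1 nM final; cells HEK293T PR-UAS-bla; medium with 2% charcoal-stripped FBS; compound exposure 16 hr at 37C, 5% CO2; detection by FRET beta-lactamase substrate, 2 hr, room temperature.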

Experiment [14] can be described thus: qHTS assay to identify small molecule antagonists of the progesterone receptor (PR) signaling pathway - cell viability counter screen (AID 1346798; active = well fitted curve in the direction sought with a large enough effect in the repeat runs; an effect the other way counts as inactive or inconclusive; note: series mostly up to about 92 µM; nearly all actives have a fitted effect of over 50% in size). A digest of the protocol:
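In the same plates used for the beta-lactamase readout, cell viability of compound- and R5020-treated PR-UAS-bla HEK293T cells (16 hr, 37C) was assessed by CellTiter-Glo luminescence.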

A short description of experiment [15]: qHTS assay to identify small molecule agonists of the progesterone receptor (PR) signaling pathway - cell viability counter screen (AID 1346799). Note: nearly all actives have a fitted effect of over 45% in size. In outline:
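Multiplexed viability read: CellTiter-Glo luminescence, 30 min RT, following LiveBLAzer FRET measurement on PR-UAS-bla HEK293T cells exposed to compounds 16 hr.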

Experiment [16] in a line: qHTS assay to identify small molecule antagonists of the TGF-beta/Smad signaling pathway - cell viability counter screen (AID 1346824; active = well fitted curve in the direction sought with a large enough effect in the repeat runs; an effect the other way counts as inactive or inconclusive; note: nearly all actives have a fitted effect of over 50% in size). In outline: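 Cytotoxicity counter-screen run in the same wells as the beta-lactamase Smad reporter read: CellTiter-Glo luminescence after 30 min at room temperature. HEK 293T SBE-bla cells had 5 hr compound exposure at 37 C with TGF-beta1 (0.25 ng/mL stock).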

Experiment [17] can be described thus: qHTS assay to identify small molecule agonists of the TGF-beta/Smad signaling pathway - cell viability counter screen (AID 1346829; active = well fitted curve in the direction sought with a large enough effect in the repeat runs; an effect the other way counts as inactive or inconclusive; note: top concentration of the series differs between compounds; nearly all actives have a fitted effect of over 45% in size). A digest of the protocol:
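HEK 293T SBE-bla line, 5 hr compound exposure at 37 C, multiplexed CellTiter-Glo viability read by luminescence.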

The nature of experiment [18]: qHTS assay to identify small molecule agonists of the TGF-beta/Smad signaling pathway (AID 1346859; active = well fitted activation curve with a large enough effect in the signal ratio in the repeat runs, not every such curve was filed as active; the % refers to the signal ratio; note: series mostly up to about 77 µM). A digest of the protocol:
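Screening used HEK 293T SBE-bla cells at 4,000/well. Test agents: 5 hr, 37 C. Detection: FRET substrate, 2 hr RT, then excitation 405 nm with emissions at 460 and 530 nm.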

The target in experiment [19] is Thyrotropin-releasing hormone receptor (Homo sapiens) (UniProt P34981). As to the kind of experiment: qHTS assay to identify small molecule antagonists of the thyrotropin-releasing hormone receptor (TRHR) signaling pathway (AID 1346877; active = well fitted inhibition curve with a large enough effect in the repeat runs, not every such curve was filed as active; note: series mostly up to about 51 µM). A digest of the protocol:
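Antagonist mode: after a 5 min room-temperature compound exposure, cells were stimulated with 1 nM (final) TRH. Dye-loaded TRHR-HEK293 cells were used, and calcium-dependent fluorescence was followed for 3 min, with 15-point titrations run in triplicate.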

Experiment [20] in a line: qHTS assay to identify small molecule agonists of the androgen receptor (AR) signaling pathway in the presence of an antagonist - cell viability counter screen (AID 1259379; active = well fitted curve in the direction sought with a large enough effect in the repeat runs; an effect the other way counts as inactive or inconclusive; note: nearly all actives have a fitted effect of over 25% in size; note: potency is the fitted concentration of half-maximal effect;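 for activity change, negative = cytotoxicity: MDA-kb2 human breast cancer cells carrying an MMTV luciferase reporter; series mostly up to about 92 µM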). A digest of the protocol:
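Cytotoxicity counter-screen run in the same wells as the nilutamide-challenged (3.0 µM final) AR agonist assay in MDA-kb2 cells. Compounds tested at 15 concentrations for 16 h, 37 °C without CO2; CellTiter-Fluor fluorescence read.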

Here are results for eight compounds from PubChem BioAssay (Tox21).

Molecules are shown by their SMILES. Unmarked numbers belong to inactive results. Records with an inconclusive call do not appear. The source made the active and inactive calls. Unless noted, calls come from the whole dose curve.
% is set by controls: 0 for no effect and ±100 for the full control effect.

Chain of Thyrotropin receptor (Homo sapiens) (P16473 whole entry, looked up): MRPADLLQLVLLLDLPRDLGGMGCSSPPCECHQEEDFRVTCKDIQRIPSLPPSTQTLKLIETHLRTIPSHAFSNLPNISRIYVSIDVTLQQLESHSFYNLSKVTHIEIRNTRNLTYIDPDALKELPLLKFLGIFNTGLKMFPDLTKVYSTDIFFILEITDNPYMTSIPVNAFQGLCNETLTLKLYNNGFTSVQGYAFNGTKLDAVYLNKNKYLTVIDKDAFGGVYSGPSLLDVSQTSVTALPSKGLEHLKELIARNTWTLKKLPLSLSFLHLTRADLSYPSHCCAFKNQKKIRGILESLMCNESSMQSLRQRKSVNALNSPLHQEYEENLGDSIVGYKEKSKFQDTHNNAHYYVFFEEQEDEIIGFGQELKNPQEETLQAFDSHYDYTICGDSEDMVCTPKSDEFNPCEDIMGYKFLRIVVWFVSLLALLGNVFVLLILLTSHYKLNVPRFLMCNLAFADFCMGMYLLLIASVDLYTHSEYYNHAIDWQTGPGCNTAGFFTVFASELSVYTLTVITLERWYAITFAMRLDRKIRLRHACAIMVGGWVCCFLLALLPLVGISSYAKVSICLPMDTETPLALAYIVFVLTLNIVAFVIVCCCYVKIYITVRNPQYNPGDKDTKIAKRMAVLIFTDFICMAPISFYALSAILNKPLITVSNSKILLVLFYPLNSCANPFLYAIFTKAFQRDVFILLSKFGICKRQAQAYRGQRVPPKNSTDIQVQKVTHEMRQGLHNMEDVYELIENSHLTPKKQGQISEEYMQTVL
Chain of Estrogen receptor (Homo sapiens) (P03372 whole entry, looked up): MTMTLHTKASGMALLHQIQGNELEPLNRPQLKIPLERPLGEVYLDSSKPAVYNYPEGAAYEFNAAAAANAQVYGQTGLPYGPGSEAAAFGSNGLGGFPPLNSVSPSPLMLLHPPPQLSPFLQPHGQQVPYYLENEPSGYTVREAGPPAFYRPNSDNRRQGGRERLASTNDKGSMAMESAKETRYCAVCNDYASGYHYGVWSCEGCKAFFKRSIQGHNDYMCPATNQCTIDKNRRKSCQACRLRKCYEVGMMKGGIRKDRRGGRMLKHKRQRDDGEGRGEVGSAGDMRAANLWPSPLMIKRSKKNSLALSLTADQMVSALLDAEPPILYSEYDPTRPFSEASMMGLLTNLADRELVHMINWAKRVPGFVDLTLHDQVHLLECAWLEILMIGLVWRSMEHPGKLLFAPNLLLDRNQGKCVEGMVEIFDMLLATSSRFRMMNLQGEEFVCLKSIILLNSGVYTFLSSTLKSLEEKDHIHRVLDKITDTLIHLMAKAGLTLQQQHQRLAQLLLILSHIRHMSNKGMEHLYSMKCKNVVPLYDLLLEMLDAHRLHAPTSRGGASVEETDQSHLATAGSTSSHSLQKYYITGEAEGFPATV
Chain of Thyrotropin-releasing hormone receptor (Homo sapiens) (P34981 whole entry, looked up): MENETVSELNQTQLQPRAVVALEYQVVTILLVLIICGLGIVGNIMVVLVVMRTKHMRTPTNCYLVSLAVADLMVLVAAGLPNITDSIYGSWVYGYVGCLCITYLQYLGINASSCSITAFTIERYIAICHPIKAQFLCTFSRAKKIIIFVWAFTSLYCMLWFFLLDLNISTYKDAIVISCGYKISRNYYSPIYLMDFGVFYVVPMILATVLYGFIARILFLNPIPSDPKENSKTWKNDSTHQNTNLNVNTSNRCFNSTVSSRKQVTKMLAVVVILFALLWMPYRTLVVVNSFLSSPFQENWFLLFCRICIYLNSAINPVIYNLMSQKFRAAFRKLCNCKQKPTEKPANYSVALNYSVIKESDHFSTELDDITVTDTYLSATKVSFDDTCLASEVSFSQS
Chain of Estrogen receptor beta (Homo sapiens) (Q92731 whole entry, looked up): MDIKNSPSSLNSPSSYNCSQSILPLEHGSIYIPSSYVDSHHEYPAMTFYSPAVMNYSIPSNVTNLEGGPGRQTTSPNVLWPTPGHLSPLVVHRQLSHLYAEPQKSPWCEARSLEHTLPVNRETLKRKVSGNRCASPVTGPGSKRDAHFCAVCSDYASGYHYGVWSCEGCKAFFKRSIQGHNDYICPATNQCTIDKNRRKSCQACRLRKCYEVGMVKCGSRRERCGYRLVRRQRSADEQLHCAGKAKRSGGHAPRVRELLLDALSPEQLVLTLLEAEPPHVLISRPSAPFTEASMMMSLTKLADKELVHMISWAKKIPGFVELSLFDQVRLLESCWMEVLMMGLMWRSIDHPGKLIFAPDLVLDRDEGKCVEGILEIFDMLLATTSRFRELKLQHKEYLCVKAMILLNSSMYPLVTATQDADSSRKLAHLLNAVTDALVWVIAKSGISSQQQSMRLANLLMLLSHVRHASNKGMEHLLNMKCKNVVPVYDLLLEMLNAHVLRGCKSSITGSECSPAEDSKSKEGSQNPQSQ
Chain of Progesterone receptor (Homo sapiens) (P06401 whole entry, looked up): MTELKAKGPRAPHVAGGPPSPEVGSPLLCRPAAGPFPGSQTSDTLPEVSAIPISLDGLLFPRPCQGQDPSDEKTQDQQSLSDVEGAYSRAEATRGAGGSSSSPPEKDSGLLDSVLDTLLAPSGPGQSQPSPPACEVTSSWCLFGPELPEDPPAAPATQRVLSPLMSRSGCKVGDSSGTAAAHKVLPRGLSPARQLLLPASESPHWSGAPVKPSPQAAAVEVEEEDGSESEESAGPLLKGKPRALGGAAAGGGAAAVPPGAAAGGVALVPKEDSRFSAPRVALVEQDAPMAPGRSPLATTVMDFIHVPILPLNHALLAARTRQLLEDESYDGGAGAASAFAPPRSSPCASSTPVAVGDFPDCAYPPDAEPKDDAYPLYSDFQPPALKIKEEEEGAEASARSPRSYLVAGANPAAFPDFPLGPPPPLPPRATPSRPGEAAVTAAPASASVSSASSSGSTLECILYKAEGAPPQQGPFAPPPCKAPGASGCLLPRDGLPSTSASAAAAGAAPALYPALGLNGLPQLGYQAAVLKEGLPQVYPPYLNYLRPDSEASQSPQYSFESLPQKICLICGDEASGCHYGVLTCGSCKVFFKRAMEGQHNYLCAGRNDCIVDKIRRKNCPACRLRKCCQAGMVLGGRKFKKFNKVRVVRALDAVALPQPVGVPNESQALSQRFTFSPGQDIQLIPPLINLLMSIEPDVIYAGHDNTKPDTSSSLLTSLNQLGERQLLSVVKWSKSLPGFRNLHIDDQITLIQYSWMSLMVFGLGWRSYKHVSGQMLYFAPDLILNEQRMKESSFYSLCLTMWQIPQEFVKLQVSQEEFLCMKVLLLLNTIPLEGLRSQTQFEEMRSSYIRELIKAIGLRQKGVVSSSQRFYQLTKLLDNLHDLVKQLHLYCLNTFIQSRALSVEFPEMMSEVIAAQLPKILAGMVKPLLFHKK
Chain of Androgen receptor (Homo sapiens) (P10275 whole entry, looked up): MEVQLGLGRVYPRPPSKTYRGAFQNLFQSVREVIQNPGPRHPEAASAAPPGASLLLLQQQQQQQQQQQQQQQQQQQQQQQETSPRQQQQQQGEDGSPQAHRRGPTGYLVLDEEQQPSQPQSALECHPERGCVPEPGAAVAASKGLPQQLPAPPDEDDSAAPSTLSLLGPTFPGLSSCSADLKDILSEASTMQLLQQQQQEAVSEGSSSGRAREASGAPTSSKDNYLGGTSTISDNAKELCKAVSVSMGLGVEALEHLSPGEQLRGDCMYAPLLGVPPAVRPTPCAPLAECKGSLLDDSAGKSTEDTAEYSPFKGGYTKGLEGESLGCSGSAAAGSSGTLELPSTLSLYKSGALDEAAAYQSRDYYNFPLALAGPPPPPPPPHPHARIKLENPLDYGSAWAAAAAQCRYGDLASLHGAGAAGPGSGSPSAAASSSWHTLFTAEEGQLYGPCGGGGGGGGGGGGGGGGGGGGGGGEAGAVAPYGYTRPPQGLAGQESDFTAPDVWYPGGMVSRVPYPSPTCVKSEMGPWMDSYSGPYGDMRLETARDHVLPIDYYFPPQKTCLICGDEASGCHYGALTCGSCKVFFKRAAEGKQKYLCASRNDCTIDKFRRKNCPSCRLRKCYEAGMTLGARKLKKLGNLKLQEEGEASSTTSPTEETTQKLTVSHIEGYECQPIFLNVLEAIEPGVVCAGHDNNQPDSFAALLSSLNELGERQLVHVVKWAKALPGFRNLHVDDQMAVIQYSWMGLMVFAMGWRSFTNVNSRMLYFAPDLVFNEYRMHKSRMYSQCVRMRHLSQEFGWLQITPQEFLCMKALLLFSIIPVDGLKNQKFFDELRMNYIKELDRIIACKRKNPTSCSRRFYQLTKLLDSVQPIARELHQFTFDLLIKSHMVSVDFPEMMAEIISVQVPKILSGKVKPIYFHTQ

In the case of `Cc1ccc2c(Cl)cc(Cl)c(O)c2n1`, the Potency result in [1], in experiment [2], in [3], in [4], in [5] and in experiment [6] was “inactive” throughout. Further, the Potency entry in experiment [7], in experiment [8], in experiment [10], in experiment [11], in experiment [12] and in experiment [13] was “inactive” each time. Besides, the Potency entry in experiment [14] and in experiment [15] was “inactive” each time. The result in experiment [9], in experiment [16], in [17], in experiment [18] and in experiment [19] was inactive.

As to `CC(C)(C)c1ccc(CCC=O)cc1`, the Potency result in [1], in [2], in [3], in [4], in experiment [20] and in [7] was “inactive” throughout. Further, the Potency result in [8], in experiment [10], in experiment [11], in experiment [12], in [13] and in experiment [14] was “inactive” in each case. The Potency result in experiment [15] was “inactive”. Besides, the compound was classed as inactive in experiment [9], in experiment [16], in [18] and in experiment [19].

For `O=C1c2ccccc2C(=O)c2c1ccc(O)c2O`, the Potency entry in experiment [1], in [2], in experiment [5], in [7], in experiment [12] and in experiment [13] was “inactive” in each case. For the same compound, the Potency result in [14] is “inactive”. Further, the results for the Potency in [3], in experiment [20] and in experiment [11] were 7.5 µM (active), 23.7 µM (active) and 26.6 µM (active), respectively. In addition, the call in experiment [16], in [17] and in [18] was inactive.

`CC1=CC(=C(c2ccc(N)cc2)c2ccc(N)cc2)C=CC1=N`: the activity change in experiment [1] is -2.79% [at 8.39 µM, active compounds read high]. In addition, the values for the activity change, negative = inhibition in experiment [2], in [10] and in experiment [13] were -22.7% [at 8.39 µM], 0.722% [at 8.39 µM] and 5.6% [at 8.39 µM], respectively. Moreover, the activation in experiment [3] is -6.24% [at 8.39 µM]; in [8], 0.281% [at 8.39 µM]; in experiment [18] it was 8.28% [at 6.97 µM]. The Potency was 3.1 µM (active) in experiment [20] and 0.39 µM (active) in experiment [12]. For the same compound, the cAMP activity change in experiment [9] is -1.93% [at 8.39 µM]. Besides, the activity change, negative = cytotoxicity in experiment [14] is 5.81% [at 8.39 µM]; in experiment [15], 0% [at 8.39 µM]; in experiment [17], 4.82% [at 6.97 µM]. Moreover, in [16], the viability change, negative = cytotoxic was 12% [at 6.97 µM].

Turning to `CCCOC(C)=O`, the Potency result in experiment [1], in experiment [2], in experiment [3], in experiment [4], in [5] and in experiment [6] was “inactive” in each case. The Potency entry in experiment [7], in experiment [8], in experiment [10], in [11], in experiment [12] and in [13] was “inactive” each time. In addition, the Potency entry in experiment [14] and in experiment [15] was “inactive” each time. Besides, the compound was called inactive in [16], in experiment [18] and in experiment [19].

As to `C/C(=C\C(C)CC(C)CC(C)C)C1CC(=O)OC1=O` (stereo not drawn), the Potency entry in experiment [1], in experiment [2], in experiment [3], in [20], in experiment [7] and in experiment [8] was “inactive” throughout. Also, the Potency result in experiment [10], in experiment [11] and in [12] was “inactive” throughout. Moreover, the compound was classed as inactive in experiment [16], in experiment [17], in experiment [18] and in experiment [19].

`CCC(C)C1N=C(C)C(C)S1` (stereo not drawn): the Potency result in experiment [1], in experiment [2], in experiment [3], in experiment [4], in experiment [5] and in experiment [7] was “inactive” throughout. Moreover, the Potency result in experiment [10], in [11], in experiment [12], in [14] and in experiment [15] was “inactive” throughout. Further, the call in experiment [9], in experiment [16], in [17], in [18] and in experiment [19] was inactive.

As for `O=[N+]([O-])c1ccc(Cl)cc1Cl`, the Potency result in experiment [1], in experiment [2], in experiment [20], in [7], in experiment [10] and in [11] was “inactive” in each case. Besides, the Potency result in experiment [13] and in [14] was “inactive” in each case. Moreover, the call in experiment [9], in experiment [16], in experiment [17], in experiment [18] and in [19] was inactive. The Potency in [12] is 24 µM (active).
